Laboratory results: ChEMBL document CHEMBL3988442, “University of Dundee, Small-Polar-MMV Screening Library” (2021)

Key:
[1] = target: T1, Aspartate--tRNA(Asp/Asn) ligase (Mycobacterium tuberculosis (strain ATCC 25618 / H37Rv)) (UniProt P9WFW3); assay: Assay for Asp RNA synthetase-1 from Mycobacterium tuberculosis; type: functional; design: scale not given: direction of the effect not stated beside the values; settings: 30 µM; further: in the data most compounds retested in dose-response had high values
T1 sequence (whole entry): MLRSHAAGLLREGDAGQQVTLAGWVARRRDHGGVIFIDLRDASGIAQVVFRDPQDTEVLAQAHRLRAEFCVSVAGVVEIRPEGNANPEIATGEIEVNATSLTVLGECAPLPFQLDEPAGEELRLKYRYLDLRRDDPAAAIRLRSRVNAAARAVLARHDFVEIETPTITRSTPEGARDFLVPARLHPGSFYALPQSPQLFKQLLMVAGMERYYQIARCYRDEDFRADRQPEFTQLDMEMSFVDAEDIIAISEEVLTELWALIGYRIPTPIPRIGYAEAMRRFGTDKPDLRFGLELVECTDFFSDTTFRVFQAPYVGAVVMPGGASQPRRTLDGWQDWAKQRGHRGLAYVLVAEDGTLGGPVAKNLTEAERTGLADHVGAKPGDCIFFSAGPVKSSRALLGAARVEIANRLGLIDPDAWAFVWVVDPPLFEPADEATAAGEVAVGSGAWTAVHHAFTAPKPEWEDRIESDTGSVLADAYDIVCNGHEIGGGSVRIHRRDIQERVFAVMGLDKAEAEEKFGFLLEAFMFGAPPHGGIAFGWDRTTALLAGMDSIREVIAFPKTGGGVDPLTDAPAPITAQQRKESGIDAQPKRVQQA

[2] = target: Shiga toxin 2 (Escherichia coli O157:H7) (UniProt P09385+P09386); assay: E. coli 0.157:H7 Shiga Toxin SOP - stx2 screening assay; type: functional; design: scale not given: direction of the effect not stated beside the values; settings: 30 µM

Structure (SMILES)	Percent Effect [1] [%]	Percent Effect [2] [%]
NC(=O)C1CCN(CCc2ccc(NC(=O)C3CCC3)cc2)CC1	3.99	-2.25
Cc1ncsc1C(=O)N(C)Cc1cccc(Cl)c1	-1.26	17.9
CN(C)C(CNC(=O)c1cc2c([nH]c1=O)CCCC2=O)c1ccsc1 (stereo unspecified)	2.97	-21.1
